Shown is part of a subset that was picked to be rich in hits.
nsP2pro primary = inhibitors of chikungunya virus nsP2 protease; Q8JUX6; FRET peptide cleavage, nsP2pro, fluorescence 1 h; Potency, µM (series often up to 24.9 µM), for the others: at the highest dose activity change, negative = inhibition, usual class: inhibitors; actives 1.1% (n = 31,000); AID 1964107; further: nearly all actives have a fitted effect of over 60% in size
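Recombinant nsP2pro (150 nM) was preincubated with compound 15 min at room temperature in 10 mM Tris-HCl pH 8.0, 0.01% Tween 20. Peptide 2 FRET substrate (2.5 uM) was then added and fluorescence read after 1 h. Seven-point series, up to 25 uM.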
nsP2 cell sec = inhibits CHIKV nsP2 protease in cells; Potency, µM (highest dose often 51.1 µM), for inactives: at the highest dose activity change, negative = inhibition, hits mostly inhibitors; shares compounds with nsP2pro primary; cell-based CHIKV nsP2 protease reporter assay; AID 1964100; actives 10% (n = 450); further: nearly all actives have a fitted effect of over 70% in size
NSP2 full ctr = full-length CHIKV NSP2 protease inhibition, selectivity; actives 39% (n = 410); Potency, µM (series often up to 50.7 µM), without a hit: at the top dose activity change, negative = inhibition, most hits filed as inhibitors; shares compounds with nsP2pro primary; AID 1964101; Full-length CHIKV NSP2 protease enzymatic counterscreen; further: nearly all actives have a fitted effect of over 65% in size
Furin counter = inhibits human furin in a CHIKV nsP2 protease selectivity counterscreen; shares compounds with nsP2pro primary; Recombinant human furin enzymatic counterscreen, fluorogenic substrate; Potency, µM (doses to about 50.6 µM), for inactives: at the highest dose activity change, negative = inhibition, actives largely listed as inhibitors; actives 6% (n = 410)
nsP2 NS23 pep = blocks CHIKV nsP2 protease cleavage of endogenous NS2/3 peptide; shares compounds with nsP2pro primary; Purified CHIKV nsP2 protease, endogenous NS2/3 peptide cleavage; Potency, µM (series often up to 51 µM), for the others: at the highest dose activity change, negative = inhibition, hits mostly inhibitors; actives 34% (n = 410); further: nearly all actives have a fitted effect of over 55% in size
Papain counter = selectivity counter-screen for CHIKV nsP2 protease inhibitors: papain; shares compounds with nsP2pro primary; purified papain protease activity, enzymatic inhibition; Potency, µM (titrated, usually from 51 µM), without a hit: at the top dose activity change, negative = inhibition, hits mostly inhibitors; actives 5% (n = 410); AID 1964104
nsP2pro conf qHTS = confirmation of CHIKV nsP2 protease inhibitors | shares compounds with nsP2pro primary | CHIKV nsP2 protease enzymatic activity, qHTS | Potency, µM (titrated, usually from 25.5 µM), for the others: at the highest dose activity change, negative = inhibition, most hits filed as inhibitors | actives 43% (n = 410) | AID 1964105; further: nearly all actives have a fitted effect of over 75% in size
HCV NS3 4A cs = HCV NS3/4A protease inhibition, counterscreen. shares compounds with nsP2pro primary. HCV NS3/4A protease biochemical counterscreen. Potency, µM (doses to about 50.9 µM), most hits filed as inhibitors. actives 20% (n = 410); further: nearly all actives have a fitted effect of over 55% in size
* marks the source's active call; other numbers are inactive results; i = inactive; ? = inconclusive; [ ] = another dose, or the depositor's remark. The call rests on the fitted dose curve. On the % scale 0 is the no-effect control and ±100 the full control effect; potency means the concentration at half of the fitted maximal effect.

SMILES	nsP2pro primary	others
COc1cccc(CCN2C(=O)c3ccccc3NC2c2ccc(OC)c(COc3c(C)cc(NC(C)=O)cc3C)c2)c1 (centres undefined)	1.9%
O=S(=O)(Nc1ccccc1)c1ccc(NCc2ccc(Br)cc2O)cc1	-26.0%
CC(C)(C)OC(=O)N1CCN(c2ccc(NCc3ccc(-c4ccc(C#N)cc4)o3)nc2)CC1	0.2%
Cc1nn(-c2ccc(C(F)(F)F)cc2)c(C)c1[C@@H]1C=C[C@@H](NC(=O)NC(C)C)C1	1.41µM*	nsP2 cell sec=2.11µM*;NSP2 full ctr=-4.3%;Furin counter=14.9µM*;nsP2 NS23 pep=18.8µM*;Papain counter=-1.0%;nsP2pro conf qHTS=2.59µM*;HCV NS3 4A cs=11.9µM*
C[C@@H]1O[C@@H](O[C@H]2[C@@H]3C=CO[C@@H](O[C@@H]4O[C@H](CO)[C@@H](O)[C@H](O)[C@H]4O)[C@@H]3[C@@]3(CO)O[C@@H]23)[C@H](OC(=O)/C=C/c2ccccc2)[C@H](O)[C@H]1O	23.2%[10 µM]
O=C(NCC1CC1)C1CN(Cc2ccccc2)C(=O)N1 (centres undefined)	4.9%[39.2 µM]
CCCCCC(=O)N1CCC[C@H]1C(=O)N[C@@H](Cc1ccc(O)cc1)C(=O)OC	20.3%
O=C(/C=C/c1ccc(O)c(O)c1)O[C@H]1[C@@H]2C=CO[C@@H](O[C@@H]3O[C@H](CO)[C@@H](O)[C@H](O)[C@H]3O)[C@@H]2[C@@]2(CO)O[C@@H]12	-7.4%[10 µM]
O=C(Nc1ccc(Cl)c(Cl)c1)Nc1nc(-c2ccncc2)cs1	-2.2%
Cc1nc(C)c(-c2ccc3ncnc(NCCc4cnc[nH]4)c3c2)s1	i
Cc1cccc(CNc2ccnc(-c3cccc(C(F)(F)F)c3)n2)c1	-17.5%
Cc1ccc(COC(=O)N2CC[C@@H](CNc3ncccn3)[C@@H](F)C2)cc1	14.2%
C=C1CCC2C(C)(COC3OC(COC(=O)CC(=O)O)C(O)C(O)C3O)CCCC2(C)C1CCC1=CCOC1=O (centres undefined)	13.3%[10 µM]
C=CCc1cccc(CNc2ccc(S(=O)(=O)Nc3nccs3)cc2)c1O	i
CC1(CO)CC(O)[C@]2(C(=O)O)CCC34CC3(C=CC3[C@]5(C)C(CC[C@]34C)C(C)(CO)[C@@H](O)[C@H](O)[C@@H]5O)C2C1 (some centres undefined)	48.9%[10 µM]
CC(C)C(=O)OC[C@H]1O[C@@H](n2ccc(NO)nc2=O)[C@H](O)[C@@H]1O	-8.0%

From PubChem
